From the supplement of paper PMC8728848
This excerpt belongs to a sample that is enriched for the strongest signals.

Columns and labels:
Test in all cases: glycan array binding signal (z-score within array); higher = stronger binding
Settings in all cases: glycan notation: IUPAC condensed, linker removed
[1] = target: Fuc(a1-2)Gal(b1-3)GlcNAc(b1-2)Man(a1-3)[Fuc(a1-2)Gal(b1-3)GlcNAc(b1-2)Man(a1-6)]Man(b1-4)GlcNAc(b1-4)[Fuc(a1-6)]GlcNAc
Method in brief: (§1)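 The binding signal is a Z-score computed within each array. Data were drawn from 3228 arrays in the Consortium for Functional Glycomics database, restricted to those with a known protein sequence. Scores were averaged over arrays of the same protein sequence at different concentrations or buffers, and over linkers, and negative values can be taken as non-binding.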

[2] = target: Fuc(a1-2)Gal(b1-4)[Fuc(a1-3)]GlcNAc(b1-3)GalNAc
Method in brief: as §1

[3] = target: Fuc(a1-2)[GalNAc(a1-3)]Gal(b1-4)Glc
Method in brief: as §1

[4] = target: Fuc(a1-2)[GalNAc(a1-3)]Gal(b1-4)GlcNAc(b1-2)Man(a1-3)[Fuc(a1-2)[GalNAc(a1-3)]Gal(b1-4)GlcNAc(b1-2)Man(a1-6)]Man(b1-4)GlcNAc(b1-4)GlcNAc
Method in brief: as §1

[5] = target: Fuc(a1-2)[GalNAc(a1-3)]Gal(b1-4)GlcNAc(b1-3)Gal(b1-4)GlcNAc
Method in brief: as §1

[6] = target: Fuc(a1-2)[GalNAc(a1-3)]Gal(b1-4)GlcNAc(b1-3)Gal(b1-4)GlcNAc(b1-3)Gal(b1-4)GlcNAc
Method in brief: as §1

[7] = target: Fuc(a1-2)[GalNAc(a1-3)]Gal(b1-4)[Fuc(a1-3)]GlcNAc(b1-3)GalNAc
Method in brief: as §1

[8] = target: Fuc(a1-3)[Gal(b1-4)]GlcNAc(b1-6)[Gal(b1-3)GlcNAc(b1-3)]Gal(b1-4)Glc
Method in brief: as §1

[9] = target: Fuc(a1-3)[Gal(b1-4)]GlcNAc6S
Method in brief: as §1

Fuc(a1-4)GlcNAc = target: Fuc(a1-4)GlcNAc
Method in brief: as §1

[10] = target: Gal(a1-3)Gal(b1-3)GlcNAc(b1-3)GalNAc
Method in brief: as §1

Gal(a1-3)GalNAc = target: Gal(a1-3)GalNAc
Method in brief: as §1

[11] = target: Gal(b1-3)GalNAc(a1-3)[Fuc(a1-2)]Gal(b1-4)Glc
Method in brief: as §1

[12] = target: Gal(b1-3)[Fuc(a1-4)]GlcNAc(b1-2)Man(a1-3)[Gal(b1-3)[Fuc(a1-4)]GlcNAc(b1-2)Man(a1-6)]Man(b1-4)GlcNAc(b1-4)[Fuc(a1-6)]GlcNAc
Method in brief: as §1

[13] = target: Gal(b1-3)[Fuc(a1-4)]GlcNAc(b1-3)Gal(b1-3)[Fuc(a1-4)]GlcNAc
Method in brief: as §1

[14] = target: Gal(b1-4)GlcNAc(b1-2)Man(a1-3)Man(b1-4)GlcNAc(b1-4)GlcNAc
Method in brief: as §1

Gal3S(b1-3)GalNAc = target: Gal3S(b1-3)GalNAc
Method in brief: as §1

Gal3S(b1-3)GlcNAc = target: Gal3S(b1-3)GlcNAc
Method in brief: as §1

Gal3S(b1-4)Glc6S = target: Gal3S(b1-4)Glc6S
Method in brief: as §1

Gal3S(b1-4)GlcNAc = target: Gal3S(b1-4)GlcNAc
Method in brief: as §1

[15] = target: GalNAc(a1-3)GalNAc(b1-3)Gal(a1-4)Gal(b1-4)GlcNAc
Method in brief: as §1

Glc(a1-4)Glc = target: Glc(a1-4)Glc
Method in brief: as §1

Glc(b1-4)Glc = target: Glc(b1-4)Glc
Method in brief: as §1

GlcA(b1-3)GlcNAc = target: GlcA(b1-3)GlcNAc
Method in brief: as §1

[16] = target: GlcNAc(b1-2)Man(a1-3)[GlcNAc(b1-2)Man(a1-6)]Man(b1-4)GlcNAc(b1-4)GlcNAc
Method in brief: as §1

[17] = target: GlcNAc(b1-2)[GlcNAc(b1-6)]Man(a1-6)[GlcNAc(b1-2)Man(a1-3)][GlcNAc(b1-4)]Man(b1-4)GlcNAc(b1-4)GlcNAc
Method in brief: as §1

GlcNAc(b1-3)Man = target: GlcNAc(b1-3)Man
Method in brief: as §1

[18] = target: GlcNAc6S(b1-3)Gal(b1-4)GlcNAc
Method in brief: as §1

[19] = target: Man(a1-3)[Man(a1-6)]Man(a1-6)[Man(a1-3)]Man
Method in brief: as §1

[20] = target: Neu5Ac(a2-3)Gal(b1-3)[Neu5Ac(a2-6)]GalNAc
Method in brief: as §1

[21] = target: Neu5Ac(a2-3)Gal(b1-4)[Fuc(a1-3)]GlcNAc(b1-3)Gal
Method in brief: as §1

[22] = target: Neu5Ac(a2-6)Gal(b1-4)GlcNAc(b1-3)GalNAc
Method in brief: as §1

[23] = target: Neu5Ac(a2-6)GalNAc(b1-4)GlcNAc
Method in brief: as §1

[24] = target: Neu5Ac(a2-8)Neu5Ac(a2-3)[Gal(b1-3)GalNAc(b1-4)]Gal(b1-4)Glc
Method in brief: as §1

[25] = target: Neu5Ac(a2-8)Neu5Ac(a2-8)Neu5Ac(a2-8)Neu5Ac(a2-3)[GalNAc(b1-4)]Gal(b1-4)Glc
Method in brief: as §1

[26] = target: Neu5Ac(b2-6)Gal(b1-4)GlcNAc
Method in brief: as §1

[27] = target: Neu5Gc(a2-3)Gal(b1-3)GlcNAc
Method in brief: as §1

B1: Gal 9 (Canis lupus) (protein)
chain: MAFSSSQPPYLSPGVPFSGKIQGGLQDGLKITINGTILYCNGTRFAVNFHSGHSDSDIAFHFNPRFEEGGYVVCNTKQKGSWGSEERKMQMPFQMGNPFELCFMVNSCDFKVTVNGSHFTQYSHRVPFHYVDTLSITGAVQLSYISFQSPGVWQSSSAPITQTVIHTVQTTPGQPFPNPIIPPTAYPTPTYPMPFFTSIPGGLYPSKSIIVSGTVLPGAKRFHINLRSGNDIAFHLNPRFNENTVVRNMQINNSWGSEERSLPRKMPFVQGQSFSVWIMCEGHCFKVAVDGEHLFEYYHRLKNLLAINNMEVAGDVQLTHVQT
[1]
  glycan array binding signal (z-score): -0.285
[2]
  glycan array binding signal (z-score): -0.26
[3]
  glycan array binding signal (z-score): 2.88
[4]
  glycan array binding signal (z-score): 9.39
[5]
  glycan array binding signal (z-score): 5.36
[6]
  glycan array binding signal (z-score): 2.68
[7]
  glycan array binding signal (z-score): -0.288
[8]
  glycan array binding signal (z-score): -0.156
[9]
  glycan array binding signal (z-score): -0.337
Fuc(a1-4)GlcNAc
  glycan array binding signal (z-score): -0.346
[10]
  glycan array binding signal (z-score): 0.104
Gal(a1-3)GalNAc
  glycan array binding signal (z-score): -0.296
[11]
  glycan array binding signal (z-score): 3.45
[12]
  glycan array binding signal (z-score): -0.287
[13]
  glycan array binding signal (z-score): -0.315
[14]
  glycan array binding signal (z-score): 0.09
Gal3S(b1-3)GalNAc
  glycan array binding signal (z-score): 5.93
Gal3S(b1-3)GlcNAc
  glycan array binding signal (z-score): 0.396
Gal3S(b1-4)Glc6S
  glycan array binding signal (z-score): 3.83
Gal3S(b1-4)GlcNAc
  glycan array binding signal (z-score): 0.222
[15]
  glycan array binding signal (z-score): 3.04
Glc(a1-4)Glc
  glycan array binding signal (z-score): -0.327
Glc(b1-4)Glc
  glycan array binding signal (z-score): -0.311
GlcA(b1-3)GlcNAc
  glycan array binding signal (z-score): -0.341
[16]
  glycan array binding signal (z-score): -0.332
[17]
  glycan array binding signal (z-score): -0.338
GlcNAc(b1-3)Man
  glycan array binding signal (z-score): -0.347
[18]
  glycan array binding signal (z-score): -0.104
[19]
  glycan array binding signal (z-score): -0.346
[20]
  glycan array binding signal (z-score): -0.055
[21]
  glycan array binding signal (z-score): -0.343
[22]
  glycan array binding signal (z-score): -0.178
[23]
  glycan array binding signal (z-score): -0.345
[24]
  glycan array binding signal (z-score): -0.302
[25]
  glycan array binding signal (z-score): -0.331
[26]
  glycan array binding signal (z-score): -0.331
[27]
  glycan array binding signal (z-score): 0.216
